Compound activity: PubChem BioAssay, National Center for Advancing Translational Sciences (NCATS)
This excerpt belongs to a sample that is enriched for hits.
Pf Dd2 inh: blocks in vitro growth of P. falciparum Dd2. P. falciparum Dd2 growth, SYBR Green, 72 h. Potency, µM (top dose mostly 28.9 µM), for inactives: at the top dose activity, negative = inhibition, hits mostly inhibitors. 120,000 tested, 4.3% active; active = well fitted inhibition curve with a large enough effect;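 note: plate controls were DMSO vehicle for no effect and reference drug for full effect; nearly all actives have a fitted effect of over 65% in size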
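Infected erythrocytes (Dd2, 0.3% parasitemia, 2.5% hematocrit final) are added to compound in RPMI-1640/Albumax II medium, grown 72 h at 37C in low oxygen, then lysed with saponin/Triton-X containing SYBR Green and read by fluorescence.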
Starred values were filed as active, the others as inactive; i = inactive; [ ] = remark or other dose. Potency is the fitted concentration of half-maximal effect.

SMILES	Pf Dd2 inh
CC(=O)N1Cc2ccccc2NC(=O)C12CCNCC2	20%
Cn1cc(C(=O)NCCc2ccccc2)c(=O)c2cc(S(=O)(=O)N3CCCCCC3)ccc21	13µM*
CC(=O)Nc1ccc(CN2CCn3c(nnc3-c3ccc(Cl)cc3)C2)cc1	-13%
CCOc1ccc(C2c3cc(OCC)c(OCC)cc3CC(=O)N2c2ccc(C(=O)O)cc2)cc1OCC (stereo unspecified)	61%
CN1CCOc2c(C(=O)NCCc3cnc[nH]3)cc(-c3ccccc3)cc21	i
O=C(C1CCCC1)N1CCC(c2noc(-c3ccccc3)n2)C1 (stereo unspecified)	i[5.79 µM]
Cc1nc2c(c(-c3ccc(O)cc3)n1)CN(Cc1ccccc1)CC2	i
COc1ccc(CN2C(=O)[C@@H]3C[C@@H](CN3C)Oc3ccccc32)cc1	i
CCn1cc(S(=O)(=O)N2CCCC2c2nncn2Cc2ccncc2)cn1 (stereo unspecified)	0%
COc1ccc(Nc2cc3c(cn2)CN(CCc2ccccc2)CCN3)cc1OC	10µM*
CCOc1cc(=O)n2c(c1C(=O)Nc1cc(F)ccc1C)CCCC2	20%
O=C(c1ccc2c(c1)OCO2)N1CCC2(Cc3ccccc3NC2=O)C1 (stereo unspecified)	i
CN1CCC(C(=O)N2Cc3ccccc3CC3(CCCCN3Cc3ccncc3)C2)CC1 (stereo unspecified)	8.9µM*
O=C(Cc1cccc(Cl)c1)N1CCCC(c2nn(-c3cccc(Cl)c3)c(=O)[nH]2)C1 (stereo unspecified)	10µM*
Cc1cc(-c2ccc(C)c(S(=O)(=O)N3CCCC(C)C3)c2)on1 (stereo unspecified)	28%
CCc1ccc(C(=O)N2CCC(CC(=O)NCc3ccccc3)C2)cc1 (stereo unspecified)	i
Clc1ccccc1C1(c2ccnc(NC3CCC3)n2)CCNCC1	7.1µM*
CC(Cc1ccncc1)Nc1nccc(-c2cnn(-c3ccccc3)c2)n1 (stereo unspecified)	8.9µM*
O=C1CCN(C(=O)c2ccsc2)CCCC(C(=O)N2CCN(c3ccccn3)CC2)CCN1 (stereo unspecified)	6%
Cc1ccc(C(=O)Nc2c(C)nc3ccccn3c2=O)cc1	17%
CCOC(=O)c1ccc(N2C(=O)c3n[nH]c(-c4cccs4)c3C2c2cccc(F)c2)cc1 (stereo unspecified)	7.9µM*
O=C(Nc1cccc(Cl)c1)c1cnc2c(c1)N([S+](=O)([O-])c1cccnc1)CCC2	11µM*
O=C(NCc1cccs1)c1ccc2c(c1)sc1nc(-c3ccc(F)cc3)cn12	-12%
O=C1CS(=O)(=O)C2(CCNCC2)N1c1ccccc1	3%
c1cnc(N2CCOCC2)c(OC2CCNC2)n1 (stereo unspecified)	1.4µM*
SMILES	Pf Dd2 inh
Cn1cc(CN2C[C@@H]3C[C@H](C2)c2ccc(NC(=O)COc4ccccc4)c(=O)n2C3)c2ccccc21	-3%
O=C(C1CCCC1)N1CCC(N2C(=O)C(O)C23CCCCC3)CC1 (stereo unspecified)	-12%
COc1ccc(C(=O)N[C@@H]2CCC[C@@H]2C(=O)NCc2cc(OC)ccc2OC)cc1	-5%
CNC(=O)c1cc(-c2cnn(C)c2)cc2c1OCCN2Cc1cccnc1	-11%[44.1 µM]
CCCNC(=O)CCc1ccc2c(c1)CN(C(=O)C1CC1)CCO2	1%
O=C(Cn1nc2c(cc1=O)CCCC2)NCC1CCCO1 (stereo unspecified)	-5%
COc1ccc(CNC(=O)CC[C@H]2CNC(=O)[C@@H]3[C@@H](CCN3Cc3ccc(O)cc3)N2C)cc1	15%
CCn1ccc(C(=O)N2CCC(Cn3c(C)cnc3C)CC2)n1	3%
CC(C)CCN1C(=O)CC[C@]2(C(=O)NCc3cccnc3)CCCC[C@@H]12	27%
CCn1c(SCC(=O)c2ccc([N+](=O)[O-])cc2)nnc1-c1ccc(Cl)cc1	i
O=C1NCCCCCCN(C(=O)NCc2ccccc2)[C@H]2C[C@H](c3nc(-c4cccnc4)no3)C[C@@H]12	i
CN1CCC(N2CCN(S(=O)(=O)c3cccs3)CC2)C1=O (stereo unspecified)	16%
CCN(CC)c1ccc(NC(=O)CCS(=O)(=O)c2cccc3nsnc23)c(C)c1	-10%
Cc1ccc(CN2CCC(CNC(=O)Nc3ccc(C)c(C)c3)C2)cc1 (stereo unspecified)	-5%
CCc1cccc(-n2c(=O)c3cccnc3n2CC(=O)Nc2c(C)cc(C)cc2C)c1	-4%
Cc1cc(C(=O)NC(C)c2nc3ccccc3[nH]2)cc(S(N)(=O)=O)c1C (stereo unspecified)	-23%
COc1cccc(CNC(=O)[C@@H]2C[C@@H](O)CN2C2CCN(C(=O)c3ccc(C)nc3)CC2)c1	-14%
C=CCn1cc2c3c(cccc31)[C@H](CC(C)C)N[C@H](C(=O)NCCN(C)C)C2	-3%[44.1 µM]
O=C(Cc1ccc(-n2cnnn2)cc1)N1CCC2(CC1)[C@H](O)C[C@@H]2O	3%
CC(C)=CCC1(CO)CCCN(C(=O)CN2CCCC2=O)C1 (stereo unspecified)	-3%
O=C(C1CCCC1)N1Cc2ccccc2CC2(CCN(CC3CCOCC3)C2)C1 (stereo unspecified)	7.1µM*
O=C(CCN1c2ccccc2Sc2ccccc21)N1CCCC(c2nc(C3CCOCC3)no2)C1 (stereo unspecified)	-8%
CCOC(=O)c1c(S(=O)(=O)N2CCCC(C(=O)N3CCN(c4cc(C)ccc4C)CC3)C2)c(C)n(C)c1C (stereo unspecified)	1µM*
Cc1ccc(NC(=O)c2c(NC(=O)Cc3ccccc3)sc3c2CCC3)cc1	32%
COc1cc(CNCC2CCOCC2)ccc1OCC(O)CN(C)C1CCCCC1 (stereo unspecified)	13µM*
SMILES	Pf Dd2 inh
Cc1nnc(N2CCC(C(=O)NC(C)C)CC2)c2nn(-c3ccccc3)c(C)c12	9%
COc1ccc(C2=NOC3(CCN(Cc4ccccc4)C3)C2)cc1 (stereo unspecified)	i
CCOCCn1cc(C2CCN(S(=O)(=O)c3c(C)cc(C)cc3C)CC2)c2ccccc21	-7%
COc1cccc(N2C(=O)NC(=NC3CCCCC3)C23CCN(Cc2cccnc2)C3)c1 (stereo unspecified)	-24%
Cc1c(Cl)cccc1Nc1nn2c(=O)c3ccc(C(=O)NCCC4=CCCCC4)cc3nc2s1	4µM*
Cc1nc(N2CCC(C(=O)NCc3ccc4c(c3)OCO4)CC2)cc(C(F)(F)F)n1	-16%
CCCC(=O)N1CCC2(CC1)NCCc1c2[nH]c2ccc(OC)cc12	-8%
CC(=O)Nc1ccc(-c2nnc3n2CCCC3)cc1	25%
Cc1ccc(-c2cccc(CN)c2)cc1Cl	11µM*
O=C(Nc1ccc(F)cc1)c1cnn2ncccc12	i
COc1ccc(Nc2cc(C(=O)NCCc3ccccc3)c3ccccc3n2)cc1OC	14%
COCc1nc(CCNC(=O)C(C)Oc2ccccc2)no1 (stereo unspecified)	54%
O=S(=O)(c1cccs1)N1CCc2nc(C3CC3)nc(-c3ccc(Cl)cc3)c2C1	-11%
COCC(=O)N(C1CCOCC1)C1CCN(C(=O)c2ccccc2F)CC1	-3%
CCOCCCNc1ncnc2c1CN(C1CCCNCC1)C(=O)CN2C (stereo unspecified)	14%
Cc1ccccc1Nc1c2c(nc3nncn13)CCC2	-10%
